In the library only some 4% were active in any assay of this set; here they are far more common.
TRHR PAM: qHTS for Small Molecule Agonists and Allosteric Enhancers of Human TRH Receptor: Primary Screen for Enhancers | Thyrotropin-releasing hormone receptor (Homo sapiens), P34981 | TRHR cells, fluo-8 calcium fluorescence, EC20 TRH enhancement | enhancement, % at 2 µM | 0.66% of 360,000 active | AID 493056, 2011; in the data active means enhancement above about 30%; further: 0% is about no effect
Target sequence (P34981 whole entry, looked up): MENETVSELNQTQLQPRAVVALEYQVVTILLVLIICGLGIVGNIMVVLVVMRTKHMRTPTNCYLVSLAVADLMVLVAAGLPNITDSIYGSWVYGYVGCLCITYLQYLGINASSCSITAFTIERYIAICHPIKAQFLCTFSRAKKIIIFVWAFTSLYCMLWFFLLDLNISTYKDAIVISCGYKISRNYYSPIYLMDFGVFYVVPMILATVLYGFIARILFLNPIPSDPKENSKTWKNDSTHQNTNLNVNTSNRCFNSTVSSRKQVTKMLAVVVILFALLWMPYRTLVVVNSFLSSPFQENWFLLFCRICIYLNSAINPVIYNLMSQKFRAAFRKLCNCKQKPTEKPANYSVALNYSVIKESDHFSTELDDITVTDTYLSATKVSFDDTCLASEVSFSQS
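TRHR-expressing cells loaded with fluo-8 calcium dye were read kinetically (ex 480/em 530) during compound addition, then stimulated with an EC20 of TRH (10 nM final). Enhancement of the Gq-mediated intracellular calcium response was scored.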
D1 ag: Allosteric Agonists of the Human D1 Dopamine Receptor: qHTS; 1% of 360,000 active; activation, % at 2 µM; D(1A) dopamine receptor (Homo sapiens), P21728; AID 504660, 2011; HEK293 T-REx D1 cells, calcium flux, agonist mode; further: 0% is about no effect
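Inducible HEK293 T-REx D1 cells, force-coupled to calcium signalling, were plated at 4000 cells/well with tetracycline and held overnight at 30 C. After no-wash calcium dye loading, compound-evoked calcium rise over 180 s flagged agonists.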
D1 antagonist: Antagonist of Human D 1 Dopamine Receptor: qHTS | HEK293 TREx D1 cells, calcium flux, dopamine EC80; hits give low values | activity change, negative = inhibition, % at 10 µM | 3.2% of 360,000 active; in the data active means activity change below about -30%; further: on the % scale 0 is the no-effect control and ±100 the full control effect
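Allosteric or orthosteric antagonism assessed as attenuation of the calcium response to EC80 dopamine, added 180 s after compound, in induced HEK293 Trex D1 cells loaded with no-wash calcium dye.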
TRHR ag: qHTS for Small Molecule Agonists and Allosteric Enhancers of Human TRH Receptor: Primary Screen for Agonists; 0.18% of 360,000 active; AID 493084, 2011; activation, % at 2 µM; Thyrotropin-releasing hormone receptor (Homo sapiens), P34981; TRHR cells, calcium flux fluo-8, FDSS agonist mode; further: 0% is about no effect
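In this calcium-flux screen, cells bearing human TRHR are dye-loaded with fluo-8, baselined for 10 cycles, then exposed to library compounds; positive kinetic calcium responses during the agonist phase mark hits, with TRH as control.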
Glioma ERSR ind: qHTS for Inducers of the Endoplasmic Reticulum Stress Response (ERSR) in Human Glioma: qHTS; U87-MG GRP78 promoter luciferase reporter, 16 h; Potency, µM, for inactives: at the top dose activation, actives largely listed as activators; 0.02% of 420,000 active; AID 602332, 2012; active means well fitted activation curve with a large enough effect; inconclusive means small, poorly fitted or top-dose-only effect; inactive means no such curve, though single readings can be large or run the other way; further: potency means the concentration at half of the fitted maximal effect; series mostly up to about 76 µM; % of control where 0% means no effect; nearly all actives have a fitted effect of over 35% in size
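Stably transfected U87-MG human glioma cells carrying a GRP78-based luminescent sensor were seeded at 1000 cells/well, pin-dosed with compounds and incubated 16 h. Luciferase reagent was then added, and end-point luminescence was read after 10 min at room temperature.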
D1 potentiator: Potentiators of Human D1 Dopamine Receptor: qHTS; D(1A) dopamine receptor (Homo sapiens), P21728; HEK293 TREx D1 cells, calcium flux, dopamine EC20 potentiation; potentiation, % at 10 µM; 0.036% of 360,000 active; AID 504651, 2011; in the data active means potentiation above about 30%; further: 0% is about no effect
* = called active by the depositor; u = inconclusive; x = no result given. Unless noted, no stated cut-off is given here; in the data, active means activation above about 30%; inactive means the rest.

SMILES	TRHR PAM	D1 ag	D1 antagonist	TRHR ag	Glioma ERSR ind	D1 potentiator
CCN(CC)c1ccc(/C=C/C(=O)c2cccnc2)cc1	-1	4	-16	1	-2%	-2
CCCc1nn(-c2cc(Cl)ccc2OC)c2c1C(=O)CCC2	7	4	-46*	0	-4%	2
O=C(O)c1ccc(NC(=S)NC(=O)c2cncc(Br)c2)cc1	34*	6	-1	1	-11%	-2
Cc1cc([N+](=O)[O-])ccc1NCc1ccccc1	-22	1	-32*	0	-1%	-5
O=C(NC1CCCCC1)c1ccc(Cn2c(SCc3cccc(F)c3)nc3cccnc32)cc1	4	0	-65*	-1	-2%	0
CCN(C(=O)COC(=O)c1c(C)nsc1NC)c1ccccc1	-6	31*	-3	0	-4%	x
Cc1ccc(Nc2c(-c3ccc(N4CCOCC4)cc3)nc3c(C)cccn23)cc1	-5	3	-32*	0	-5%	-1
O=[N+]([O-])c1ncccc1OCc1ccc(-c2ccccc2)cc1	7	6	-33*	1	1%	-7
CC(=O)c1cccc(Nc2nc(N3CCOCC3)nc(N3CCOCC3)n2)c1	-8	3	-6	-1	7%	1
CCCCOC(=O)Nc1ccc2c(C)cc(=O)oc2c1	40*	-1	-6	0	-12%	10
O=C(NCC(c1ccc(F)cc1)N1CCOCC1)c1c(F)cccc1F (configuration not stated)	-5	5	-10	0	-4%	-5
S=C(NCc1ccc2c(c1)OCO2)NCc1ccc2c(c1)OCO2	-5	13	10	0	-5%	5
CCOC1=C2[C@H](c3ccc(CC)cc3)N(S(=O)(=O)c3ccc(C)cc3)C[C@H]2n2c(=O)n(-c3ccccc3)c(=O)n2C1	x	x	x	x	-1%	x
CNC(=S)NCc1ccc(OC)cc1	6	4	7	0	-2%	-3
O=C(c1ccc(Cl)cc1)N(Cc1ccco1)Cc1ccco1	-3	5	-9	-1	-5%	-2
Cc1c(CC(=O)N[C@@H](C)C(=O)O)c(=O)oc2c(C)c3occ(-c4ccccc4)c3cc12	1	3	-6	0	0%	13
CN(C)c1nc(Cl)nc(NCCOc2ccccc2)n1	-1	81*	15	-2	-1%	-8
Cc1ccc(/C=N/NC(=O)C2COc3ccccc3O2)s1 (configuration not stated)	11	1	12	0	2%	-3
COc1cc(OC)c2c(-c3ccccc3)cc(=O)oc2c1C(CCN1CCCC(C)C1)c1ccc(N(C)C)cc1 (configuration not stated)	11	22	1	1	-6%	-8
CC(C)[C@H](NC(=O)c1ccc(Cl)c([N+](=O)[O-])c1)C(=O)NCc1ccc(Cl)cc1Cl	-5	5	-39*	1	1%	-4
O=C(NCCS(=O)(=O)N1CCN(c2ccc(F)cc2)CC1)c1ccco1	7	2	-42*	0	-3%	1
O=C(NC(=S)Nc1nc(-c2ccccc2)cs1)c1cncc(Br)c1	0	37*	1	5	-4%	6
NC(=O)CC(c1ccccc1)c1ccc2c(c1)OCO2 (configuration not stated)	33*	2	0	0	-3%	0
Cc1ccn2c(CN3CCOCC3)c(-c3ccccc3)nc2c1	-2	2	-32*	0	2%	-5
CC1=CC(C)(C)NC(=S)N1c1ccc(Cl)cc1	x	x	x	x	-1%	x
SMILES	TRHR PAM	D1 ag	D1 antagonist	TRHR ag	Glioma ERSR ind	D1 potentiator
Cc1ccc(S(=O)(=O)N2CCCCC2CCNC(=O)C(=O)NCc2cccnc2)cc1 (configuration not stated)	-15	0	3	1	-3%	5
COc1cccc(COC(=O)C2CCN(S(=O)(=O)c3ccc(F)cc3)CC2)c1OC	-16	31*	-9	1	-2%	-6
CCOc1cccc(C(=O)Nc2ccc(NC(=O)c3cc4ccccc4o3)c(OC)c2)c1	4	7	-39*	0	-3%	-3
O=C(CSc1nnc(-c2ccccn2)n1Cc1ccco1)c1ccc(-c2ccccc2)cc1	-3	2	-90*	0	-1%	-6
NC(=O)COc1ccc(C(=O)NCC2(N3CCOCC3)CCCCC2)cc1	0	0	-32*	0	-7%	0
CCCC(=O)Nc1ccccc1N1CCN(C(=O)C(C)C)CC1	32*	0	11	-1	-5%	-1
c1cc(C2CCN(Cc3nc(-c4ccc5c(c4)OCO5)no3)CC2)ccn1	35*	4	-15	1	-4%	-4
CN1/C(=C\C=N\O)C(C)(C)c2ccccc21	-3	-1	5	0	-7%	2
COc1ccc(C2NC(=O)c3ccccc3O2)cc1OC (configuration not stated)	-4	2	8	0	0%	-9
Cc1ccc(OCc2nc(-c3ccc(C(=O)N4CCN(c5cc(Cl)ccc5C)CC4)cc3)oc2C)cc1	-4	5	-34*	0	1%	-5
COc1ccc(NC(=O)C2=C(C)Nc3ncnn3C2c2ccc(C)o2)cc1 (configuration not stated)	25	1	2	0	-4%	5
O=C(NCCc1ccccc1)c1cnc(Cl)c(Cl)c1	-2	0	6	0	-3%	4
Cc1ccc(C(=O)N(C)c2nnc(-c3ccncc3)s2)cc1	-3	10	-30*	0	7%	-5
Cc1cccc2c(=O)cc(C)n(CC(N)=O)c12	7	2	6	0	-5%	1
COc1ccc(CCNC(=O)C(=O)NCC(c2cccs2)S(=O)(=O)c2ccc(F)cc2)cc1 (configuration not stated)	-4	16	x	0	-2%	-1
C[C@H]1CN([C@@H](C)CO)C(=O)Cc2cc(NS(=O)(=O)c3cccs3)ccc2O[C@H]1CN(C)S(=O)(=O)c1cn(C)cn1	x	x	x	x	-1%	x
CS(=O)(=O)c1ncc(Cl)c(C(=O)N(Cc2ccc(Cl)cc2)Cc2ccco2)n1	-16	0	-63*	4	-12%	-3
O=C(NCc1ccccn1)c1cc2cc(Br)ccc2oc1=O	-1	0	-68*	0	0%	-1
